The nature of experiment [1]: ATG_E_Box_CIS: Attagene CIS-FACTORIAL HepG2 Assay for human Enhancer Box (E-box) (AID 2282936). The following applies: HepG2 E-box cis-reporter transcription, actives raise or lower the signal. Put shortly:
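In this cell-based setup, HepG2 cells bearing transfected promoter-driven reporter units were exposed to chemicals for 24 h; reporter transcripts were amplified, 6-FAM-labelled, cut with HpaI and sized by capillary electrophoresis.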

The nature of experiment [2]: ATG_M_61_CIS: Attagene CIS-FACTORIAL HepG2 Assay for M61 Transcription Factor (Internal Marker) (AID 2282937). Conditions: HepG2 Attagene CIS-FACTORIAL M61 internal marker reporter; actives raise or lower the signal. In outline:
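Fluorescence from labelled cDNA fragments, separated by capillary electrophoresis, quantifies reporter induction. HepG2 cells bearing transiently transfected cis-promoter MRTUs were incubated with test chemical for 24 h; DMSO defined baseline for gain/loss fitting.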

Experiment [3] in a line: ATG_EGR_CIS: Attagene CIS-FACTORIAL HepG2 Assay for human Early Growth Response 1 (EGR1) (AID 2282938). The following applies: HepG2 Attagene CIS-FACTORIAL EGR reporter mRNA; actives raise or lower the signal. In outline: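 Cell-based multiplex transcription assay: HepG2 carrying transfected cis-element reporter units, 24 h chemical treatment. Fluorescence from capillary electrophoresis of RT-PCR products gives mRNA levels; fitting is bidirectional relative to DMSO.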

A short description of experiment [4]: ATG_M_19_CIS: Attagene CIS-FACTORIAL HepG2 Assay for M19 Transcription Factor (Internal Marker) (AID 2282939). Conditions: HepG2 Attagene CIS-FACTORIAL M19 internal marker reporter; actives raise or lower the signal. Put shortly:
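HepG2, MRTU transient transfection, 24 h dosing. Total RNA → RT-PCR → 6-FAM primer extension → HpaI digest → CE fluorescence. Bidirectional curve fit, DMSO negative control.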

Experiment [5] can be described thus: ATG_ERE_CIS: Attagene CIS-FACTORIAL HepG2 Assay for Estrogen Response Element (ERE) (AID 2282940). The following applies: HepG2 ERE cis-reporter, Attagene RNA transcript; actives raise or lower the signal. In outline: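 After a 24 h chemical treatment, RNA from reporter-transfected HepG2 cells is reverse-transcribed, PCR-amplified and fluorescently labelled. Fragments separated by capillary electrophoresis give reporter signal; DMSO serves as negative control.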

Experiment [6] has as its target Hepatocyte nuclear factor 3-beta (Homo sapiens) (UniProt Q9Y261). Put plainly: ATG_FoxA2_CIS: Attagene CIS-FACTORIAL HepG2 Assay for human Forkhead box A2 (FOXA2) (AID 2282942). The following applies: HepG2 cis-reporter transcription factor activity, 24 h; actives raise or lower the signal. Put shortly: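 In transiently transfected human HepG2 cells, promoter-driven reporter mRNA levels after 24 h chemical exposure are determined via RT-PCR with capillary electrophoresis. DMSO serves as baseline for bidirectional fitting.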

Experiment [7] is described as follows: ATG_FoxO_CIS: Attagene CIS-FACTORIAL HepG2 Assay for human Forkhead box O (FoxO) (AID 2282943). The following applies: HepG2 Attagene cis-reporter, FoxO element, mRNA; actives raise or lower the signal. Put shortly:
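Read-out: fluorescence of 6-FAM-labelled reporter cDNA fragments resolved by capillary electrophoresis. Transiently transfected HepG2 cells were dosed for 24 h; activity fitted in both directions relative to DMSO controls.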

Experiment [8] in a line: ATG_GATA_CIS: Attagene CIS-FACTORIAL HepG2 Assay for human GATA Binding Protein (AID 2282944). Conditions: HepG2 GATA cis-element reporter, Attagene multiplex mRNA; actives raise or lower the signal. In outline: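 Cells: HepG2, transiently transfected with cis-regulated reporter transcription units. Exposure: 24 h. Detection: RT-PCR plus capillary electrophoresis of FAM-labeled fragments. Analysis: bidirectional, DMSO as baseline.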

Experiment [9] is described as follows: ATG_GLI_CIS: Attagene CIS-FACTORIAL HepG2 Assay for human Zinc Finger Protein GLI1 (AID 2282945). Conditions: HepG2, Attagene cis-factorial reporter mRNA, GLI element; actives raise or lower the signal. Put shortly: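 Transiently transfected HepG2 cells report endogenous transcription factor activity via cis-element-driven reporter units. After 24 h compound exposure, reporter mRNA was measured by RT-PCR with capillary electrophoresis; bidirectional fitting against DMSO baseline.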

For experiment [10], the target named is Bile acid receptor (Homo sapiens) (UniProt Q96RI1). Kind of experiment: ATG_IR1_CIS: Attagene CIS-FACTORIAL HepG2 Assay for human Nuclear Receptor Subfamily 1 Group H Member 4 (NR1H4), IR1 submotif (AID 2282946). The following applies: IR1 reporter transcription, actives raise or lower the signal. In outline: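 Fluorescence of capillary-separated, HpaI-digested RT-PCR reporter products gave IR1-element mRNA induction in HepG2 cells 24 h after dosing. Endogenous transcription factors drove the cis-regulated reporters; activity was fitted bidirectionally against DMSO.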

A short description of experiment [11]: ATG_ISRE_CIS: Attagene CIS-FACTORIAL HepG2 Assay for human Interferon Regulatory Factor 1 (IRF1) binding to an Interferon-Stimulated Response Element (ISRE) (AID 2282948). The following applies: HepG2 ISRE cis-reporter (Attagene), mRNA transcription readout; actives raise or lower the signal. In outline:
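Signal reflects induction or loss of ISRE-linked reporter mRNA in transiently transfected HepG2 cells after a 24 h treatment, detected by fluorescent RT-PCR fragments on capillary electrophoresis and normalised to DMSO.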

The nature of experiment [12]: ATG_M_32_CIS: Attagene CIS-FACTORIAL HepG2 Assay for M32 Transcription Factor (Internal Marker) (AID 2282949).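 Further: background control marker of the multiplexed CIS panel rather than a real target.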 The following applies: HepG2 Attagene cis-factorial M32 reporter, mRNA; actives raise or lower the signal. Put shortly: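 HepG2 transfectants (cis-regulated reporter transcription units) dosed 24 h. Reporter mRNA by RT-PCR plus CE, analysed as gain or loss relative to DMSO.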

A short description of experiment [13]: ATG_M_06_CIS: Attagene CIS-FACTORIAL HepG2 Assay for M06 Transcription Factor (Internal Marker) (AID 2282950). Conditions: HepG2 Attagene CIS-FACTORIAL M06 internal marker reporter; actives raise or lower the signal. Put shortly:
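Measured 24 h post-dosing in transiently transfected HepG2 cells, this internal-marker endpoint reports reporter mRNA via RT-PCR with fluorescent primer extension and capillary electrophoresis. DMSO served as negative control and baseline for bidirectional fitting.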

Experiment [14] concerns the target Hypoxia-inducible factor 1-alpha (Homo sapiens) (UniProt Q16665). Put plainly: ATG_HIF1a_CIS: Attagene CIS-FACTORIAL HepG2 Assay for human Hypoxia Inducible Factor 1 (HIF1A) (AID 2282951). The following applies: HepG2 Attagene cis-factorial HIF1a reporter transcription; actives raise or lower the signal. Put shortly:
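In this multiplexed cell assay, HepG2 cells bearing transfected cis reporters are dosed for 24 h and reporter mRNA is read by RT-PCR plus capillary electrophoresis; signal increases and decreases are both scored against DMSO.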

The target of experiment [15] is Hepatocyte nuclear factor 6 (Homo sapiens) (UniProt Q9UBC0). Put plainly: ATG_HNF6_CIS: Attagene CIS-FACTORIAL HepG2 Assay for human Hepatocyte Nuclear Factor 6 (HNF6) (AID 2282952). The following applies: HepG2 Attagene cis-factorial HNF6 reporter transcription; actives raise or lower the signal. Put shortly:
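Endogenous factor activity read in transiently transfected HepG2 via promoter-regulated reporter transcripts. RNA harvested 24 h post-dosing, reverse-transcribed, PCR-amplified, FAM-labelled, HpaI-digested and resolved by capillary electrophoresis; fitted in both directions against DMSO.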

Experiment [16] addresses Heat shock factor protein 1 (Homo sapiens) (UniProt Q00613). Put plainly: ATG_HSE_CIS: Attagene CIS-FACTORIAL HepG2 Assay for human Heat Shock Transcription Factor 1 (HSE) (AID 2282953). Conditions: HepG2 HSE cis-reporter, Attagene RNA transcription; actives raise or lower the signal. Put shortly: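 Reporter mRNA induction in HepG2 is measured 24 h after dosing, using transiently transfected multiplexed cis-regulated reporter units. Signal comes from capillary electrophoresis of labelled RT-PCR products, with DMSO as negative control.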

Experiment [17] can be described thus: ATG_MRE_CIS: Attagene CIS-FACTORIAL HepG2 Assay for human Metal Responsive Element (MRE) (AID 2282954). Conditions: HepG2 MRE cis-reporter transcription, Attagene multiplex; actives raise or lower the signal. Put shortly:
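Measured here is mRNA induction from an MRE cis-element reporter in HepG2 after 24 h, quantified by fluorescence of labelled RT-PCR products on capillary electrophoresis; gain- and loss-of-signal fits use DMSO as baseline.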

Experiment [18] can be described thus: ATG_PBREM_CIS: Attagene CIS-FACTORIAL HepG2 Assay for human Phenobarbital-responsive Enhancer Module (PBREM) (AID 2282955). Conditions: HepG2 PBREM cis-reporter, Attagene multiplexed transcription; actives raise or lower the signal. In outline:
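After a 24 h incubation with test chemical, transfected HepG2 cells yield total RNA; reporter-specific RT-PCR products are fluorescently labelled, HpaI-digested and resolved by capillary electrophoresis against ROX size standards.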

The nature of experiment [19]: ATG_Ets_CIS: Attagene CIS-FACTORIAL HepG2 Assay for human Erythroblast Transformation Specific (ETS) (AID 2282941). Conditions: HepG2 ETS cis-reporter transcription, actives raise or lower the signal. Put shortly: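 Multiplexed reporter transcript profiling: HepG2, 24 h treatment, total RNA to cDNA, PCR, 6-FAM labelling, HpaI cut, capillary electrophoresis. Gain- or loss-of-signal fitted against DMSO.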

Experiment [20] is described as follows: ATG_GRE_CIS: Attagene CIS-FACTORIAL HepG2 Assay for human Glucocorticoid Response Elements (GRE) (AID 2282947). The following applies: HepG2 GRE cis-reporter, Attagene multiplex mRNA; actives raise or lower the signal. In outline:
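Fluorescence intensity of reporter-specific cDNA fragments, separated by capillary electrophoresis, provides the signal. Constructs carry cis-regulating promoters in transiently transfected HepG2 liver cells; 24 h incubation; fitting is bidirectional against DMSO.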

Structures are written as SMILES. Activity calls are given as the source filed them. How the source made its calls: active means hit-call score of the fitted dose curve at least 0.9, where 1 is the maximum; inactive means score below 0.9.

Sequence of Heat shock factor protein 1 (Homo sapiens) (Q00613 whole entry, looked up): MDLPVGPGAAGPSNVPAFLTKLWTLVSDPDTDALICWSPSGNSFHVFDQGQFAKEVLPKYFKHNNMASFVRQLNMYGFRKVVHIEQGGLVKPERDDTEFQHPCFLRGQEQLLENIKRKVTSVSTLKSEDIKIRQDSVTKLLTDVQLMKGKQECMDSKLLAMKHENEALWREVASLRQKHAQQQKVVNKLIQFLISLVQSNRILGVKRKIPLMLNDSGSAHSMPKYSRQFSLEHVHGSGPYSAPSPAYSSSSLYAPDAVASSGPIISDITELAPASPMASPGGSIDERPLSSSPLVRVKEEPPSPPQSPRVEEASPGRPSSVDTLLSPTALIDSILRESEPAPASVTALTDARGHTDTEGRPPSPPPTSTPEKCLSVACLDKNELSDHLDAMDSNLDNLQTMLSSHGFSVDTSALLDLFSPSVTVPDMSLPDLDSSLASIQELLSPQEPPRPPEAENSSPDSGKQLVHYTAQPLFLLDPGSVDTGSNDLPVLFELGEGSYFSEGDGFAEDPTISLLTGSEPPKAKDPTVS
Sequence of Hypoxia-inducible factor 1-alpha (Homo sapiens) (Q16665 whole entry, looked up): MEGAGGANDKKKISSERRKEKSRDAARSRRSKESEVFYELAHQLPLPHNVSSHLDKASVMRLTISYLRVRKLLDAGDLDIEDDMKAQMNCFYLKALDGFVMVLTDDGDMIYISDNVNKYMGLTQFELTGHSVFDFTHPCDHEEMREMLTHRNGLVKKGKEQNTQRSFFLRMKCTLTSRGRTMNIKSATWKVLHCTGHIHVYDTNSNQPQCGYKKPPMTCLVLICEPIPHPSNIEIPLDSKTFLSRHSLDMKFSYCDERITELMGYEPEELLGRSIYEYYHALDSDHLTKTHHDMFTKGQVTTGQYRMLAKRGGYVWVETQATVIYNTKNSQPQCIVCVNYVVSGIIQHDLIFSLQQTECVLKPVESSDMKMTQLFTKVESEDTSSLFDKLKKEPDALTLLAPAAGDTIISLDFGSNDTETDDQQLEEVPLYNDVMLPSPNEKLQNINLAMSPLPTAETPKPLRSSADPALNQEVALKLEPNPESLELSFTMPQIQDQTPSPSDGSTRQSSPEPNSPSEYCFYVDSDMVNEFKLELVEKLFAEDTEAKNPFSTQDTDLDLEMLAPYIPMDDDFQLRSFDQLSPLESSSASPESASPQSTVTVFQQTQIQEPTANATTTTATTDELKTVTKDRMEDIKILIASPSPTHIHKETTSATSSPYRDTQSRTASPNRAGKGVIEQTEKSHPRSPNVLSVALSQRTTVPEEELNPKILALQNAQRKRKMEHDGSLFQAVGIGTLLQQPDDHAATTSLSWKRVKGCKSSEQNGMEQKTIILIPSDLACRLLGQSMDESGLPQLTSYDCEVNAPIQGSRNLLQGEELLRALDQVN
Sequence of Hepatocyte nuclear factor 6 (Homo sapiens) (Q9UBC0 whole entry, looked up): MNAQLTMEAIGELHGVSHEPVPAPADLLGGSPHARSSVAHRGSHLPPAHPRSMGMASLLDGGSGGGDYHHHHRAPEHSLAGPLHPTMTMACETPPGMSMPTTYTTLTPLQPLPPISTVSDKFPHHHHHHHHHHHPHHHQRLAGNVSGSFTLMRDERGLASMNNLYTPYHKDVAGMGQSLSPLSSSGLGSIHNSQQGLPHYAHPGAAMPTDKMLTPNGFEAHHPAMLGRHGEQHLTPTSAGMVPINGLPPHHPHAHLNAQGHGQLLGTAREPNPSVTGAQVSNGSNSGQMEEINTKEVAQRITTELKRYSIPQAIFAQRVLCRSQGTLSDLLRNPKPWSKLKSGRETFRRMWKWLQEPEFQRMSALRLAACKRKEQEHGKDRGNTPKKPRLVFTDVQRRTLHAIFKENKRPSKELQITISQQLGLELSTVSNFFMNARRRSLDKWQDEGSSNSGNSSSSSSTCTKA
Sequence of Hepatocyte nuclear factor 3-beta (Homo sapiens) (Q9Y261 whole entry, looked up): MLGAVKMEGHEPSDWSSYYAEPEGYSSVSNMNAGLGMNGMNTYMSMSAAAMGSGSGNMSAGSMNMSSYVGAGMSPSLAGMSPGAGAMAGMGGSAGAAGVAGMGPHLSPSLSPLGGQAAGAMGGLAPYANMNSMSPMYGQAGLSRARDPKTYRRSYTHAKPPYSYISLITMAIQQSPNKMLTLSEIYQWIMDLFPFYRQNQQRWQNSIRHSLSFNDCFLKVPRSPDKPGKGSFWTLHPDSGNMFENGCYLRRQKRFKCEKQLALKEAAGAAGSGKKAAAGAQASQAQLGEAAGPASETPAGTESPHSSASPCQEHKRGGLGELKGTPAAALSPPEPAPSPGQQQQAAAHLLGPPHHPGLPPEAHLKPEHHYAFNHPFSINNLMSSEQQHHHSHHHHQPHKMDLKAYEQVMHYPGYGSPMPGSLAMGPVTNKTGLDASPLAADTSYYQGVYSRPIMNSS
Sequence of Bile acid receptor (Homo sapiens) (Q96RI1 whole entry, looked up): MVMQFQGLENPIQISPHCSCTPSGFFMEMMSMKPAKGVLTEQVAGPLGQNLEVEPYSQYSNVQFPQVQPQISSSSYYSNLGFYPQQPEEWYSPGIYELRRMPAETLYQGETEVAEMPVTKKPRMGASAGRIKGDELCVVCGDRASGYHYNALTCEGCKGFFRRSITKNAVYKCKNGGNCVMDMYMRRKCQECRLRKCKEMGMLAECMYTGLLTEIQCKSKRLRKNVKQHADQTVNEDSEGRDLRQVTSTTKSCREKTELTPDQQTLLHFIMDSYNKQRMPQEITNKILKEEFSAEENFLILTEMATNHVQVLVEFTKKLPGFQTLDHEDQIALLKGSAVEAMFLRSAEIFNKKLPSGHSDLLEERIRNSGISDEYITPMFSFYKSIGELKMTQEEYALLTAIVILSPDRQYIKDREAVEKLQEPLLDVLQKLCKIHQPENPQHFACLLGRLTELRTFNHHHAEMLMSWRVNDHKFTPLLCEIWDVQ

For the compound `BrC1CCC(Br)C(Br)CCC(Br)C(Br)CCC1Br` (stereo not drawn), the result in experiment [1], in experiment [2], in [4], in [5], in experiment [6] and in experiment [10] was inactive. For the same compound, the compound was classed as inactive in experiment [12], in [13], in experiment [14], in experiment [16] and in [18]. Besides, the AC50 in [3] was 35.9 µM (active); in experiment [7], 87 µM (active); in experiment [8] it was 66.3 µM (active); in [9], 69.1 µM (active); in [11], 87 µM (active); in experiment [15] it was 87 µM (active). Besides, the AC50 in experiment [17] is 49.2 µM (active).

With `CC1COc2ccccc2N1C(=O)C(Cl)Cl` (stereo not drawn), the outcome in experiment [1], in [2], in experiment [4], in experiment [5], in [19] and in experiment [6] was inactive. Besides, the compound was called inactive in experiment [9], in [20], in experiment [12], in experiment [14], in experiment [15] and in experiment [16]. Further, the concentration at half-maximal activity (AC50) is 41.1 µM (active) in experiment [3], 21 µM (active) in experiment [7], 100 µM (active) in experiment [11] and 62.1 µM (active) in experiment [17].

As to `CCCCCCCCCCCCCOS(=O)(=O)O`, the result in experiment [1], in experiment [2], in [3], in [4], in [19] and in experiment [6] was inactive. Besides, the call in [7], in [8], in [9], in experiment [20], in [11] and in experiment [13] was inactive. Moreover, the call in [14], in [15], in [16] and in [17] was inactive.

`O=C(Cl)c1cccc(C(=O)Cl)c1`: the result in experiment [1], in experiment [2], in experiment [3], in experiment [4], in experiment [19] and in [6] was inactive. In addition, the compound was classed as inactive in [7], in experiment [8], in experiment [9], in experiment [20], in [11] and in experiment [12]. The compound was classed as inactive in experiment [13], in experiment [14], in experiment [15], in experiment [16], in experiment [17] and in experiment [18].

For the origin of these results see PubChem BioAssay (EPA / NIEHS).
